Reference: the supplement of paper PMC11732987, “Enantioselective OTUD7B fragment discovery through chemoproteomics screening and high-throughput optimisation” (Communications Chemistry, 2025)

Experiments:
Assay in all cases: log2 ratio of Biotin-Ahx-Ub-VS probe labelling (fragment/DMSO); higher = less target engagement (more negative = stronger competition), active = hit call of the paper (q ≤ 0.05, log2 ratio ≤ -1)
Settings in all cases: compound concentration: 200 uM; treatment time: 3 h
USP19 = molecular target: T1, USP19 (UniProt O94966)
T1 sequence (whole entry): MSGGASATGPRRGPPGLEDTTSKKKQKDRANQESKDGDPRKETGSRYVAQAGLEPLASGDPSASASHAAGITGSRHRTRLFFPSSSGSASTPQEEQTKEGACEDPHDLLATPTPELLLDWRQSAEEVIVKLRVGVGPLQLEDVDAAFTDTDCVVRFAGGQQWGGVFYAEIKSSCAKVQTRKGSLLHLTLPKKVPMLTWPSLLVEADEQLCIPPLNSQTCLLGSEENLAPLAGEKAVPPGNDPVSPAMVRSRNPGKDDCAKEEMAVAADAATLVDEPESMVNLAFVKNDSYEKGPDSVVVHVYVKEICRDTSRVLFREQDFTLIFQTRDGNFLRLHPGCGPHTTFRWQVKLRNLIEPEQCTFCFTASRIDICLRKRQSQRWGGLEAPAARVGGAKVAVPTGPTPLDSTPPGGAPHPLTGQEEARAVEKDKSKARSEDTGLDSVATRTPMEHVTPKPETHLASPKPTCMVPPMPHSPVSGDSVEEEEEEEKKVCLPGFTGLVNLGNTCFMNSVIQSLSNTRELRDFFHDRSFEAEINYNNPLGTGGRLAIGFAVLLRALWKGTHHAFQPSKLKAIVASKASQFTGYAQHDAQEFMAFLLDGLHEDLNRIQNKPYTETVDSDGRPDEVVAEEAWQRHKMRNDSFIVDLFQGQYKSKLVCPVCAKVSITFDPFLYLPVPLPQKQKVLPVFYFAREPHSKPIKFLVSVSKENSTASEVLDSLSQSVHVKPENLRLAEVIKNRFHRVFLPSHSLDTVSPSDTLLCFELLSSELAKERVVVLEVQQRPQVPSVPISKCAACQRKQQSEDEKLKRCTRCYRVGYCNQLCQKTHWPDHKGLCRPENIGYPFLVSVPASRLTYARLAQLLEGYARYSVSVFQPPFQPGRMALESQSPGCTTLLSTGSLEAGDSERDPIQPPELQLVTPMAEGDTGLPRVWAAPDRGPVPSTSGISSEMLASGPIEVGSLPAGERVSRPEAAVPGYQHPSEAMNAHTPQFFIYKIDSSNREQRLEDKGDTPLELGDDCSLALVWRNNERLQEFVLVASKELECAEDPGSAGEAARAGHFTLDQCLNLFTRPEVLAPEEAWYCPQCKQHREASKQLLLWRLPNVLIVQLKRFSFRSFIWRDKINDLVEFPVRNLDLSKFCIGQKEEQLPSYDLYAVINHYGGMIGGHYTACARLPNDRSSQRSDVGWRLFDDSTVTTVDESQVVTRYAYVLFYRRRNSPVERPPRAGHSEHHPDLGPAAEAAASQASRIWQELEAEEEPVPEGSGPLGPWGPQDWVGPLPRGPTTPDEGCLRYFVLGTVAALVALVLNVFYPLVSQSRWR
Summary of the method: (§1)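 Each value is an average log2 ratio of fragment to vehicle, tested by unpaired t-test. The underlying Spectronaut label-free quantities were global-median-normalised, and only proteins with ≥2 unique peptides were included. Triplicate HEK293T lysate samples (495 µg) were exposed to fragment at 200 µM or vehicle for 3 h, then to Biotin-Ahx-Ub-VS at 0.5 µM final for 1 h, before NeutrAvidin enrichment of labelled DUBs, LysC and trypsin digestion, and diaPASEF LC-MS/MS.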

USP24 = USP24 (UniProt Q9UPU5)
Sequence of USP24 (Q9UPU5 whole entry): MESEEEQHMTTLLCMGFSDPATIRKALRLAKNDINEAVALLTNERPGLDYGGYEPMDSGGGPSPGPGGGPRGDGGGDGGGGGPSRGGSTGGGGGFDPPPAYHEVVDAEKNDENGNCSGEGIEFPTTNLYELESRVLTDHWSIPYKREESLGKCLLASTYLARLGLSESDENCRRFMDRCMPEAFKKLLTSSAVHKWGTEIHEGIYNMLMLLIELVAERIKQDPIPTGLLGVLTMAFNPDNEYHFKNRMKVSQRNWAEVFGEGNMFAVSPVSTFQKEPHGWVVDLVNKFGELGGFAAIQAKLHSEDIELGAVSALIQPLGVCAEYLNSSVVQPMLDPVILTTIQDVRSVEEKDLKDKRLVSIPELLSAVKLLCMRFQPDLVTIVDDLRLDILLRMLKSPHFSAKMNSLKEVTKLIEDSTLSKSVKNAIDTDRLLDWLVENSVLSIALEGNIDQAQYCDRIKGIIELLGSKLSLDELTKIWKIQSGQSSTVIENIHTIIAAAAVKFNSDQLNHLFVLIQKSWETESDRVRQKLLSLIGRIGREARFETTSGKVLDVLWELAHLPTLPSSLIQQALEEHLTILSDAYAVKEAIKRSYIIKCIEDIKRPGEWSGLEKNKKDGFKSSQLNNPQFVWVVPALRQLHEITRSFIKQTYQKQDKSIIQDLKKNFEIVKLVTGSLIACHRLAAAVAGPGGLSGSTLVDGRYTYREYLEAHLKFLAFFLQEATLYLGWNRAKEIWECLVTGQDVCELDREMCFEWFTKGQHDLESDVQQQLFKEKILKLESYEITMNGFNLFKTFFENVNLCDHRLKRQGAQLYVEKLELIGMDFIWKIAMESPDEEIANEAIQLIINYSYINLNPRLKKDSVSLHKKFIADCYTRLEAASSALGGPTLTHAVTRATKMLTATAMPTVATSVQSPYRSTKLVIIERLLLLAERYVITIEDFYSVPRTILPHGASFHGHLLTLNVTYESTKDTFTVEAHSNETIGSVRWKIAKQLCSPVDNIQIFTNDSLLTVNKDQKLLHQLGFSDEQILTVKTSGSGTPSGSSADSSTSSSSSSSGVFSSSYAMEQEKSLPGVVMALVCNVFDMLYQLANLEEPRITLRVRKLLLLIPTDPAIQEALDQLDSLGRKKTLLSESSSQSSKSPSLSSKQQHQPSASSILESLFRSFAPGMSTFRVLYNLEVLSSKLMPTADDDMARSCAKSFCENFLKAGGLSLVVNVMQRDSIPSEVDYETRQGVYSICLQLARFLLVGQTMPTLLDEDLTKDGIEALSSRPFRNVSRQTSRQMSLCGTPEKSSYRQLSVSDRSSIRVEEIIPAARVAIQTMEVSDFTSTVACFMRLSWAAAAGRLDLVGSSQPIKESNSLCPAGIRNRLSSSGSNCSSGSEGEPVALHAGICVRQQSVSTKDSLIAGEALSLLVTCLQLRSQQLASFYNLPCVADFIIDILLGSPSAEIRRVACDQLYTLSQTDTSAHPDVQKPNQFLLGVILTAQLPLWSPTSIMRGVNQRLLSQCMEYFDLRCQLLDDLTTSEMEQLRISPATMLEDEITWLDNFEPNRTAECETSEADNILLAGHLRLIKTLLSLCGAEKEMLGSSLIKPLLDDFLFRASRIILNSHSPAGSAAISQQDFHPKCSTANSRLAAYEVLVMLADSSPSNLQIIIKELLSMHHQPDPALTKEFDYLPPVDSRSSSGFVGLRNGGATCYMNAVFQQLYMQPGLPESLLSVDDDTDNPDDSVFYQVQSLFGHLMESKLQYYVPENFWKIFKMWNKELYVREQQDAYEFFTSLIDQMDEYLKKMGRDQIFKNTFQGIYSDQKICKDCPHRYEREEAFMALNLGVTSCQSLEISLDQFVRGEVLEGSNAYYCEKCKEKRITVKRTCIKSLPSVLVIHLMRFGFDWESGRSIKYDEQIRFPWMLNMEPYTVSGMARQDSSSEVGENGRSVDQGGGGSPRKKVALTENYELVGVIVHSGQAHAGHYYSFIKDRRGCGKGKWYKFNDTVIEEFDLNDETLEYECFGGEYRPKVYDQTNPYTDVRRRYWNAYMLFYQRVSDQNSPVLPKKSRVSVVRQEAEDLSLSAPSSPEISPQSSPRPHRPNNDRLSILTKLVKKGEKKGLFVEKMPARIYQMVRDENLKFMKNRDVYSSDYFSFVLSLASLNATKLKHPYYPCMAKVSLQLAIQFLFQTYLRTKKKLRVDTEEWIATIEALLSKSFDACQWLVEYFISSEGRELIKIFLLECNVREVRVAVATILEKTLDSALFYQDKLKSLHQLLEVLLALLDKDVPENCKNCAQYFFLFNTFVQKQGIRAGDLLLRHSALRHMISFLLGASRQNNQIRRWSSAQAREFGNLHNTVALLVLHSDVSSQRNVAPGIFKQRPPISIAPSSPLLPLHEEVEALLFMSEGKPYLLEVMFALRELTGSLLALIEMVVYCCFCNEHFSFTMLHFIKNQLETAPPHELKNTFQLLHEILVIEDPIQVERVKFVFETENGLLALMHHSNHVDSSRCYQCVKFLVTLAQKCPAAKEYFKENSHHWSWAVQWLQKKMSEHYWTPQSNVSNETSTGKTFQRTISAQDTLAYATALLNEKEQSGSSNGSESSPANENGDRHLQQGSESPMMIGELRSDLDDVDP
Summary of the method: as §1

USP25 = molecular target: T2, USP25 (UniProt Q9UHP3)
T2 sequence (whole entry): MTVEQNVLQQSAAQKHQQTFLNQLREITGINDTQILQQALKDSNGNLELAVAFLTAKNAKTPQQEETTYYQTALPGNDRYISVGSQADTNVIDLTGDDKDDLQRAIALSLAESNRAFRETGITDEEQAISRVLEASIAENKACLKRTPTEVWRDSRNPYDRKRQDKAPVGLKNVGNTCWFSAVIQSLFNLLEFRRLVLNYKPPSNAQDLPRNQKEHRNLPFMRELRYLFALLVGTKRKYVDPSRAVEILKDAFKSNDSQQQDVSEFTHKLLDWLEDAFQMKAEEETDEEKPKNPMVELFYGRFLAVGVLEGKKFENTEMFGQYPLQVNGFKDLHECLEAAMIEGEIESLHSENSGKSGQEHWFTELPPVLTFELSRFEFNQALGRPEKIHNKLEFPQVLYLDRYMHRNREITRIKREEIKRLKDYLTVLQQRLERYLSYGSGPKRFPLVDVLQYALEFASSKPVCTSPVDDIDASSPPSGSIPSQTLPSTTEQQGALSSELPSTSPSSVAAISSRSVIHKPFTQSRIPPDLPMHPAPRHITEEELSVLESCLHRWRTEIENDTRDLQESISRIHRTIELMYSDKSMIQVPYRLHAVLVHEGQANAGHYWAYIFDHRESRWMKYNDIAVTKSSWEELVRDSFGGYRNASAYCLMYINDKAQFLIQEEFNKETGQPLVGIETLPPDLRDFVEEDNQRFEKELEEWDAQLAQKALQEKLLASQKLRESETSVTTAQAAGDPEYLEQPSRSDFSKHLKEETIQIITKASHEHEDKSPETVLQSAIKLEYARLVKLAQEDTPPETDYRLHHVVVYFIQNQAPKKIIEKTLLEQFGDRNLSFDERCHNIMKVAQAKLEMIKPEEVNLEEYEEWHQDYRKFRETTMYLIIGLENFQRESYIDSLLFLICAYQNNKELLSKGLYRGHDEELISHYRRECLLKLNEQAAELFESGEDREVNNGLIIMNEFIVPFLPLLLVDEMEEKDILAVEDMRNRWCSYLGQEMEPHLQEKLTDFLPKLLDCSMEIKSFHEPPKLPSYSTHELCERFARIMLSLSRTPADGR
Summary of the method: as §1

USP28 = molecular target: T3, USP28 (UniProt Q96RU2)
T3 sequence (whole entry): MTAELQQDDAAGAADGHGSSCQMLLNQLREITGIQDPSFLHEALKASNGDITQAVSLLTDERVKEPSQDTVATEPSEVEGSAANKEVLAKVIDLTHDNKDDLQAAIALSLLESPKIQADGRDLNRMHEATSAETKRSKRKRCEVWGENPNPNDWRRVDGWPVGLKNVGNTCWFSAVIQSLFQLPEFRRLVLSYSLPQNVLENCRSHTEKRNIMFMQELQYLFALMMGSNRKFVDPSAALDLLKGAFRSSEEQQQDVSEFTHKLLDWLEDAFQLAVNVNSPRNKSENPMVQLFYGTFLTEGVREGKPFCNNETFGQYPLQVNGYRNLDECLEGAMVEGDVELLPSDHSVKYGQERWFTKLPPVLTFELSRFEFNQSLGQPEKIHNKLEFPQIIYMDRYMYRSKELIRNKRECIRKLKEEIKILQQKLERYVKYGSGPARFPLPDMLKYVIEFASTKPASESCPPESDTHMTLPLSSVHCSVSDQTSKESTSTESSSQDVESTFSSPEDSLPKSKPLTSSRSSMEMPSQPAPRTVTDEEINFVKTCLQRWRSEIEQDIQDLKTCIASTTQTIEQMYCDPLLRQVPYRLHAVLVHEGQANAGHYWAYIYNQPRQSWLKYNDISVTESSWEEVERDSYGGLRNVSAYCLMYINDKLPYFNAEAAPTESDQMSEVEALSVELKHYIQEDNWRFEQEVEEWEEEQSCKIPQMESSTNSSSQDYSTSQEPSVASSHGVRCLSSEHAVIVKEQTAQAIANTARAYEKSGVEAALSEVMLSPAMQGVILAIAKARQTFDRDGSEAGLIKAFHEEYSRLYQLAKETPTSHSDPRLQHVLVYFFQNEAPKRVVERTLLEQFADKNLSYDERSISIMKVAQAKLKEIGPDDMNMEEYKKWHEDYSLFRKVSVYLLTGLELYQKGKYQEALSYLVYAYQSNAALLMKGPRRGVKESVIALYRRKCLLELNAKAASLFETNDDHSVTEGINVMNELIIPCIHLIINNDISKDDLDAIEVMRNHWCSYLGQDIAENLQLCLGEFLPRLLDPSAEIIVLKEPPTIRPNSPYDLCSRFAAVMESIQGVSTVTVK
Summary of the method: as §1

Measured: log2 ratio of Biotin-Ahx-Ub-VS probe labelling

O=C(CCl)N1CCCC2CCCCC21 (centres undefined)
inactive: USP19 -0.188 | USP24 -0.697 | USP25 -0.193 | USP28 -0.333
